# In publication PMC11062922 (Nature Chemical Biology, 2023):
# Where two headings read alike, the source gives them in different places.
# Tests used:
# Set-up in all cases: species or system human, MV4-11 + K-562 + COLO205 + SK-N-BE2 + OVCAR-8
# CDK16 = settings: read-out: apparent Kd, n = 1
# MAPK10 = settings: read-out: apparent Kd, compound concentrations: 100 nM and 1000 nM (sheet 'Samples'), n = 1
# MAPK9 = settings: read-out: apparent Kd, n = 1
# BCR = settings: read-out: apparent Kd; compound concentrations: 100 nM and 1000 nM (sheet 'Samples'), CATDS: 2.3215110623404499E-2; n = 1
# CAMKK2 = settings: read-out: apparent Kd, compound concentrations: 100 nM and 1000 nM (sheet 'Samples'), n = 1
# EPHA4 = settings: read-out: apparent Kd, compound concentrations: 100 nM and 1000 nM (sheet 'Samples'), n = 1
# EPHA5 = settings: read-out: apparent Kd, compound concentrations: 100 nM and 1000 nM (sheet 'Samples'), n = 1
# EPHB2 = settings: read-out: apparent Kd, compound concentrations: 100 nM and 1000 nM (sheet 'Samples'), n = 1
# EPHB4 = settings: read-out: apparent Kd, compound concentrations: 100 nM and 1000 nM (sheet 'Samples'), n = 1
# PRKACB = settings: read-out: apparent Kd, n = 1
# PRKAG2 = settings: read-out: apparent Kd, compound concentrations: 100 nM and 1000 nM (sheet 'Samples'), n = 1
# TNK1 = settings: read-out: apparent Kd, compound concentrations: 100 nM and 1000 nM (sheet 'Samples'), n = 1
# TNK2 = settings: read-out: apparent Kd, n = 1
# MARK3 = settings: read-out: apparent Kd, n = 1
# PRKACA = settings: read-out: apparent Kd, n = 1
# STK4 = settings: read-out: apparent Kd, n = 1
# AURKA = settings: read-out: apparent Kd, n = 1
# CHEK1 = settings: read-out: apparent Kd; compound concentrations:100 nM and 1000 nM (sheet 'Samples'); n = 1
# CSNK1D = settings: read-out: apparent Kd; compound concentrations:100 nM and 1000 nM (sheet 'Samples'); n = 1
# RPS6KA4 = settings: read-out: apparent Kd; compound concentrations:100 nM and 1000 nM (sheet 'Samples'); n = 1
# [1] = compound concentrations:100 nM and 1000 nM (sheet 'Samples')
smiles,measurement,setting,value
COc1cc[nH]c1/C=C1\C(=O)Nc2ccc([N+](=O)[O-])c(N3CC[C@@H](O)C3)c21 [RO0504985-000],potency estimated from few doses,"CDK16; compound concentrations: 100 nM and 1000 nM (sheet 'Samples'), CATDS: 3.96360486889639E-2",697 nM
same,potency estimated from few doses,MAPK10; CATDS: 3.16649097319332E-2,1540 nM
same,potency estimated from few doses,"MAPK9; compound concentrations: 100 nM and 1000 nM (sheet 'Samples'), CATDS: 2.9417077034867501E-2",2110 nM
Cl.Cn1c(=O)c(Cc2ccccc2F)cc2cnc(NC3CCOCC3)nc21 [RO3305377-001],potency estimated from few doses,BCR,783 nM
same,potency estimated from few doses,CAMKK2; CATDS: 1.7496919808973301E-2,1640 nM
same,potency estimated from few doses,EPHA4; CATDS: 2.0796665862367499E-2,1010 nM
same,potency estimated from few doses,EPHA5; CATDS: 2.9701717682633799E-2,481 nM
same,potency estimated from few doses,EPHB2; CATDS: 2.7488679205580801E-2,555 nM
same,potency estimated from few doses,EPHB4; CATDS: 3.5368678995808499E-2,357 nM
same,potency estimated from few doses,MAPK10; CATDS: 2.2981904071827101E-2,800 nM
same,potency estimated from few doses,"MAPK9; compound concentrations: 100 nM and 1000 nM (sheet 'Samples'), CATDS: 2.8205864879245399E-2",529 nM
same,potency estimated from few doses,"PRKACB; compound concentrations: 100 nM and 1000 nM (sheet 'Samples'), CATDS: 1.8562598651845501E-2",1370 nM
same,potency estimated from few doses,PRKAG2; CATDS: 2.6904980441579199E-2,578 nM
same,potency estimated from few doses,TNK1; CATDS: 3.75321125845825E-2,325 nM
same,potency estimated from few doses,"TNK2; compound concentrations: 100 nM and 1000 nM (sheet 'Samples'), CATDS: 3.6301330504794102E-2",342 nM
CNc1nccc(-c2ccc3c(N)n[nH]c3c2)n1 [GSK2206003A],potency estimated from few doses,"MARK3; compound concentrations: 100 nM and 1000 nM (sheet 'Samples'), CATDS: 5.1673366030294897E-2",1410 nM
Cl.Cl.NC[C@H](CC1CCCCC1)NC(=O)c1ccc(-c2ccnc3[nH]ccc23)s1.NC[C@H](CC1CCCCC1)NC(=O)c1ccc(-c2ccnc3[nH]ccc23)s1 [GSK1581428A],potency estimated from few doses,PRKACA; [1],31 nM
same,potency estimated from few doses,PRKACB; [1],49.7 nM
Cn1cc(C2=C(c3ccc(OC[C@@H](O)CO)cc3)C(=O)NC2=O)c2ccccc21 [RO3208546-000],potency estimated from few doses,EPHA4; CATDS: 3.51410618583008E-2,1520 nM
same,potency estimated from few doses,EPHA5; CATDS: 3.9302113752780102E-2,1120 nM
same,potency estimated from few doses,EPHB2; CATDS: 4.4288817418137498E-2,840 nM
same,potency estimated from few doses,EPHB4; CATDS: 6.3567639225114006E-2,415 nM
same,potency estimated from few doses,PRKAG2; CATDS: 4.1666716087244697E-2,967 nM
same,potency estimated from few doses,TNK1; CATDS: 0.384256828153267,31.7 nM
same,potency estimated from few doses,"TNK2; compound concentrations: 100 nM and 1000 nM (sheet 'Samples'), CATDS: 6.2991293235435897E-2",422 nM
NS(=O)(=O)c1ccc(N/N=C2\C(=O)Nc3ccc4ncccc4c32)cc1 [GW305178X],potency estimated from few doses,"STK4; compound concentrations: 100 nM and 1000 nM (sheet 'Samples'), CATDS: 4.4831401788358302E-2",1360 nM
Cl.Nc1nc(-c2ccc3c(c2)C(=Cc2cc(Br)c(O)c(Br)c2)C(=O)N3)cs1 [GW407323A],potency estimated from few doses,"CDK16; compound concentrations: 100 nM and 1000 nM (sheet 'Samples'), CATDS: 4.1043878899959203E-2",464 nM
O=C(Nc1n[nH]c2nc(-c3ccccc3O)ccc12)C1CC1 [SB-711880],potency estimated from few doses,AURKA; [1],286 nM
same,potency estimated from few doses,CHEK1,967 nM
same,potency estimated from few doses,MARK3; [1],1610 nM
same,potency estimated from few doses,STK4; [1],345 nM
same,potency estimated from few doses,TNK2; [1],517 nM
Nc1nccc(-c2ccc3c(N)n[nH]c3c2)n1 [GSK1034945A],potency estimated from few doses,MARK3; [1],1040 nM
Cc1cc(NC(=O)c2cccc(NC(=O)/C=C/CN(C)C)c2)ccc1Nc1nccc(-c2cccnc2)n1 [JNK-IN-7],potency estimated from few doses,CSNK1D,1190 nM
same,potency estimated from few doses,MAPK9; [1],6.45 nM
Cl.Cl.NCC(NC(=O)c1cc(-c2ccnc3[nH]ccc23)cs1)c1ccccc1.NCC(NC(=O)c1cc(-c2ccnc3[nH]ccc23)cs1)c1ccccc1 (centres unmarked) [GSK1229959A],potency estimated from few doses,CAMKK2; CATDS: 1.7349658835090001E-2,1720 nM
same,potency estimated from few doses,"CDK16; compound concentrations: 100 nM and 1000 nM (sheet 'Samples'), CATDS: 1.6665892971292499E-2",2280 nM
same,potency estimated from few doses,"PRKACA; compound concentrations: 100 nM and 1000 nM (sheet 'Samples'), CATDS: 5.4700328593155198E-2",27.5 nM
same,potency estimated from few doses,"PRKACB; compound concentrations: 100 nM and 1000 nM (sheet 'Samples'), CATDS: 4.1114005800974601E-2",56 nM
CCn1c(-c2nonc2N)nc2cncc(C(=O)N3CC[C@H](N)C3)c21.Cl [SB-772077-B],potency estimated from few doses,PRKACA; [1],790 nM
same,potency estimated from few doses,RPS6KA4,82.6 nM
COc1cccc(C2=C(c3c(C)n(C)c4ccccc34)C(=O)NC2=O)c1 [RO3300167-000],potency estimated from few doses,"AURKA; compound concentrations: 100 nM and 1000 nM (sheet 'Samples'), CATDS: 0.14578513534179899",490 nM
same,potency estimated from few doses,"STK4; compound concentrations: 100 nM and 1000 nM (sheet 'Samples'), CATDS: 0.12261986260266899",646 nM
NS(=O)(=O)c1ccc(N/N=C2\C(=O)Nc3ccc(-c4cnco4)cc32)cc1 [GW276655_KCGS],potency estimated from few doses,CDK16; [1],1880 nM
